Test results: PMC5540273 (PLoS ONE, 2017)

Legend:
Settings in all cases: concentration: 1 μM, replicates: in singlicate; n = 1
[1] = test system: T1, DMPK2
T1 construct: gene CDC42BPG

[2] = test system: DMPK
[3] = test system: T2, DRAK1
T2 construct: gene STK17A

[4] = test system: T3, DRAK2
T3 construct: gene STK17B

[5] = test system: DYRK1A
[6] = test system: DYRK1B
[7] = test system: DYRK2
[8] = test system: EGFR
[9] = test system: EIF2AK1
[10] = test system: EPHA1
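Note: KINOMEscan kinase panel screen.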

SMILES | %Inh [1] | %Inh [2] | %Inh [3] | %Inh [4] | %Inh [5] | %Inh [6] | %Inh [7] | %Inh [8] | %Inh [9] | %Inh [10]
CC(=O)c1c(C)c2cnc(Nc3ccc(N4CCNCC4)cn3)nc2n(C2CCCC2)c1=O | 96% | 15% | 8% | 5% | 0% | 0% | 0% | 4% | 0% | 24%
c1ccc(-c2ccnc3[nH]ccc23)cc1 [SB-693578] | 0% | 0% | 8% | 0% | 34% | 0% | 19% | 17% | 6% | 25%
FC(F)(F)c1ccccc1-c1cc(-c2c[nH]nc2-c2ccccn2)ccn1 [GW679396] | 7% | 16% | 14% | 2% | 0% | 13% | 12% | 0% | 0% | 0%
O=c1cc(N2CCOCC2)nc2n(Cc3ccccc3F)ccn12 [GSK2297428] | 0% | 0% | 0% | 0% | 6% | 0% | 9% | 18% | 0% | 3%
COc1ccc2cc(-c3nc(-c4ccccc4C(C)C)[nH]c3-c3ccncc3)ccc2c1 [SB-660566] | 0% | 0% | 6% | 0% | 31% | 15% | 7% | 18% | 3% | 22%
COC(=O)c1cccc(NC(=O)NC2CCN(c3ccnc(Nc4ccc(OC)cc4)n3)C2)c1 (centres unmarked) [GSK1379746] | 0% | 0% | 4% | 10% | 11% | 15% | 9% | 31% | 0% | 6%
CC(C)c1ccc(O)cc1Nc1ccnc2ccc(C(F)(F)F)cc12 [GW482059] | 0% | 0% | 10% | 0% | 13% | 16% | 8% | 37% | 3% | 6%
Cc1ccc(NC(=O)Nc2ccccc2F)cc1-c1ccc(C(=O)Nc2ccncc2)cc1 [GSK1398477] | 16% | 3% | 1% | 0% | 26% | 8% | 17% | 24% | 0% | 0%
Cc1c(Cn2c(C)c(C)n3c(=O)cc(N4CCOCC4)nc23)cccc1C(F)(F)F [GSK2328680] | 0% | 0% | 7% | 0% | 4% | 2% | 6% | 11% | 0% | 20%
CC(C)c1cc(-c2ccc3c(N)n[nH]c3c2)nc(N)n1 [GSK2250882] | 0% | 1% | 98.4% | 0% | 28% | 0% | 78% | 17% | 12% | 2%
O=C(Nc1n[nH]c2nc(-c3ccco3)c(Br)cc12)C1CCN(Cc2ccccc2)C1.O=C(O)[C@H](O)[C@@H](O)C(=O)O (centres unmarked) [SB-742034] | 0% | 0% | 11% | 13% | 22% | 0% | 32% | 1% | 33% | 0%
O=C(Nc1n[nH]c2nc(-c3cccs3)c(Br)cc12)C1CCCC1 [SB-743341] | 9% | 5% | 9% | 7% | 24% | 0% | 36% | 1% | 31% | 10%
Cc1ccccc1-c1cc(-c2c[nH]nc2-c2ccccn2)ccn1 [GW680061] | 0% | 0% | 2% | 0% | 14% | 0% | 0% | 38% | 0% | 3%
Fc1ccc(-c2nc[nH]c2-c2ccncc2)cc1 [SB-217360] | 71% | 0% | 0% | 0% | 6% | 0% | 33% | 31% | 0% | 0%
Cc1cnc(N)c(/C=C/c2cncc(C(=O)NCCc3ccc(Cl)cc3Cl)c2)c1.Cl [GSK190937] | 3% | 0% | 18% | 0% | 8% | 15% | 4% | 0% | 0% | 0%
Cn1cncc1-c1cc2c(Nc3ccc(OCc4ccccc4)cc3)ncnc2cn1 [GW281179] | 0% | 0% | 93% | 5% | 19% | 21% | 3% | 100% | 0% | 14%
Nc1cccc(-c2ccc3c(N)n[nH]c3c2)n1 [GSK2192730] | 0% | 0% | 68% | 0% | 25% | 21% | 52% | 0% | 0% | 14%
